Measurements taken from PubChem BioAssay (NCI).
Values joined by “and” are separate entries in the source; they are usually repeats but may differ in a detail not shown here. Equal entries are not always repeated. Compounds without any hit were thinned out: in the full panel of roughly 83,000, 20% have a hit.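 Negative percent growth values reflect cell death: -40 means 40% of the cells present at the start died, and -100 means all died.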 Active and inactive are the calls of the source. How the source made its calls: active means growth percent below 10; inactive means the rest.

How the values were obtained:
Test in all cases: NCI-60 one-dose screen, 48 h (100 = growth as untreated, 0 = no growth, -100 = all killed)
NCI-H23 lung = tested on: NCI-H23 lung
NCI-H226 lung = tested on: NCI-H226 lung
NCI-H322M lung = tested on: NCI-H322M lung
HOP-62 NSCLC = tested on: HOP-62 NSCLC
NCI-H460 lung = tested on: NCI-H460 lung
HOP-92 NSCLC = tested on: HOP-92 NSCLC
NCI-H522 lung = tested on: NCI-H522 lung
A549/ATCC NSCLC = tested on: A549/ATCC NSCLC
786-0 renal = tested on: 786-0 renal
COLO 205 colon = tested on: COLO 205 colon
DU-145 prostate = tested on: DU-145 prostate
K-562 leukemia = tested on: K-562 leukemia
MALME-3M melanoma = tested on: MALME-3M melanoma
MDA-MB-231 breast = tested on: MDA-MB-231 breast
RXF 393 renal = tested on: RXF 393 renal
SF-268 CNS = tested on: SF-268 CNS
SF-295 CNS = tested on: SF-295 CNS
SF-539 CNS = tested on: SF-539 CNS
UACC-257 melanoma = tested on: UACC-257 melanoma
M14 melanoma = tested on: M14 melanoma

Measured: growth

Cn1ncc2cc3c(Nc4ccc(Cl)cc4)cccc3nc21
inactive: NCI-H23 lung; 10 µM 85.6% | NCI-H226 lung; 10 µM 94.4% | NCI-H322M lung; 10 µM 104% | HOP-62 NSCLC; 10 µM 89.3% | NCI-H460 lung; 10 µM 89.8% | HOP-92 NSCLC; 10 µM 77% | NCI-H522 lung; 10 µM 83.8% | A549/ATCC NSCLC; 10 µM 80% | 786-0 renal; 10 µM 89.3% | COLO 205 colon; 10 µM 96.1% | DU-145 prostate; 10 µM 90% | K-562 leukemia; 10 µM 80.2% | MALME-3M melanoma; 10 µM 122% | MDA-MB-231 breast; 10 µM 81.7% | RXF 393 renal; 10 µM 90.5% | SF-268 CNS; 10 µM 85.5% | SF-295 CNS; 10 µM 87.6% | SF-539 CNS; 10 µM 90.7% | UACC-257 melanoma; 10 µM 100% | M14 melanoma; 10 µM unless noted 104%

CC(=O)O[C@H]1C(=O)[C@@]2(C)[C@H]([C@H](OC(=O)c3ccccc3)[C@]3(O)C[C@H](OC(=O)[C@H](O)[C@@H](NC(=O)c4ccccc4)c4ccccc4)C(C)=C1C3(C)C)[C@]1(OC(C)=O)CO[C@@H]1C[C@@H]2O
-16.2% (active) and 11.8% (inactive): NCI-H522 lung; 10 µM
28.9% (inactive) and -25.2% (active): RXF 393 renal; 10 µM
29.1% (inactive) and 5.06% (active): MDA-MB-231 breast; 10 µM
inactive: NCI-H23 lung; 0.01 µM 24.1% | NCI-H23 lung; 2.5 µM 23.2% | NCI-H23 lung; 5 µM 30.5% | NCI-H23 lung; 10 µM 40.3% and 34.8% | NCI-H226 lung; 0.01 µM 67.6% | NCI-H226 lung; 2.5 µM 27.4% | NCI-H226 lung; 5 µM 32.1% | NCI-H226 lung; 10 µM 77.4% and 31% | NCI-H322M lung; 0.01 µM 53.8% | NCI-H322M lung; 2.5 µM 30.7% | NCI-H322M lung; 5 µM 30.1% | NCI-H322M lung; 10 µM 21.2% and 30.1% | HOP-62 NSCLC; 0.01 µM 48.2% | HOP-62 NSCLC; 2.5 µM 12.5% | HOP-62 NSCLC; 5 µM 15.4% | NCI-H460 lung; 0.01 µM 13.8% | HOP-92 NSCLC; 0.01 µM 53.2% | HOP-92 NSCLC; 2.5 µM 32.9% | HOP-92 NSCLC; 5 µM 42.7% | HOP-92 NSCLC; 10 µM 37.4% | NCI-H522 lung; 0.01 µM 22.1% | A549/ATCC NSCLC; 0.01 µM 31.4% | A549/ATCC NSCLC; 2.5 µM 18.5% | A549/ATCC NSCLC; 5 µM 21.2% | A549/ATCC NSCLC; 10 µM 47.3% and 29.9% | 786-0 renal; 0.01 µM 51.7% | 786-0 renal; 2.5 µM 17.7% | 786-0 renal; 5 µM 31% | 786-0 renal; 10 µM 42.2% and 42.3% | COLO 205 colon; 0.01 µM 13.4% | K-562 leukemia; 0.01 µM 10.7% | MALME-3M melanoma; 0.01 µM 52.3% | MALME-3M melanoma; 2.5 µM 51.7% | MALME-3M melanoma; 5 µM 61.6% | MALME-3M melanoma; 10 µM 52.5% and 62.6% | MDA-MB-231 breast; 0.01 µM 49.4% | SF-268 CNS; 0.01 µM 42.1% | SF-268 CNS; 2.5 µM 27.2% | SF-268 CNS; 5 µM 29.5% | SF-268 CNS; 10 µM 37.1% and 36.3% | SF-295 CNS; 0.01 µM 55.9% | UACC-257 melanoma; 0.01 µM 14.6% | UACC-257 melanoma; 2.5 µM 48.7% | UACC-257 melanoma; 5 µM 59.6% | UACC-257 melanoma; 10 µM 26.9% and 65% | M14 melanoma; 5 µM 19.5% | M14 melanoma; 10 µM 24.9% and 24.5%
active: NCI-H460 lung; 2.5 µM 3.32% | NCI-H460 lung; 5 µM 4.65% | NCI-H460 lung; 10 µM 8.92% and 6.58% | NCI-H522 lung; 2.5 µM -12.4% | NCI-H522 lung; 5 µM 1.57% | COLO 205 colon; 2.5 µM -54.6% | COLO 205 colon; 5 µM -47.9% | COLO 205 colon; 10 µM 9.93% and -37.3% | DU-145 prostate; 0.01 µM -35.7% | DU-145 prostate; 2.5 µM -5.74% | DU-145 prostate; 5 µM -7.54% | DU-145 prostate; 10 µM -49.5% and -4.6% | K-562 leukemia; 2.5 µM 5.83% | K-562 leukemia; 5 µM 6.14% | K-562 leukemia; 10 µM -6.92% and 5.96% | MDA-MB-231 breast; 2.5 µM -6.11% | MDA-MB-231 breast; 5 µM 2.87% | RXF 393 renal; 0.01 µM 1.22% | RXF 393 renal; 2.5 µM -29.4% | RXF 393 renal; 5 µM -25.8% | SF-295 CNS; 2.5 µM 2.61% | SF-295 CNS; 5 µM 3.25% | SF-295 CNS; 10 µM 9.92% and 1.83% | SF-539 CNS; 0.01 µM -15.1% | SF-539 CNS; 2.5 µM -28.7% | SF-539 CNS; 5 µM -33.8% | SF-539 CNS; 10 µM -14.3% and -16.1% | M14 melanoma; 2.5 µM -1.65%
30.7% (inactive) and 6.92% (active): HOP-62 NSCLC; 10 µM

Cc1cc(N=C2C=CC(=[N+](C)C)C=C2)c(N)cc1N
inactive: NCI-H23 lung; 10 µM 78.2% | NCI-H226 lung; 10 µM 97.9% | NCI-H322M lung; 10 µM 93.7% | HOP-62 NSCLC; 10 µM 101% | NCI-H460 lung; 10 µM 102% | HOP-92 NSCLC; 10 µM 97.3% | NCI-H522 lung; 10 µM 77.7% | A549/ATCC NSCLC; 10 µM 84.6% | 786-0 renal; 10 µM 96% | COLO 205 colon; 10 µM 95.8% | DU-145 prostate; 10 µM 104% | K-562 leukemia; 10 µM 57.3% | MALME-3M melanoma; 10 µM 106% | MDA-MB-231 breast; 10 µM 65.2% | RXF 393 renal; 10 µM 96.3% | SF-268 CNS; 10 µM 97.9% | SF-295 CNS; 10 µM 90.8% | SF-539 CNS; 10 µM 89.3% | UACC-257 melanoma; 10 µM 103% | M14 melanoma; 10 µM unless noted 107%

CC1CCC2(C(=O)O)CCC3(C)C(=CCC4C5(C)CC(O)C(O)C(C)(CO)C5C(O)CC43C)C2C1C (centres undefined)
inactive: NCI-H23 lung; 10 µM 94.6% | NCI-H226 lung; 10 µM 115% | NCI-H322M lung; 10 µM 98.7% | HOP-62 NSCLC; 10 µM 111% | NCI-H460 lung; 10 µM 111% | HOP-92 NSCLC; 10 µM 79% | NCI-H522 lung; 10 µM 87.9% | A549/ATCC NSCLC; 10 µM 27% | 786-0 renal; 10 µM 110% | COLO 205 colon; 10 µM 112% | DU-145 prostate; 10 µM 110% | K-562 leukemia; 10 µM 106% | MALME-3M melanoma; 10 µM 103% | MDA-MB-231 breast; 10 µM 107% | RXF 393 renal; 10 µM 26.2% | SF-268 CNS; 10 µM 111% | SF-295 CNS; 10 µM 112% | SF-539 CNS; 10 µM 99.6% | UACC-257 melanoma; 10 µM 93.7% | M14 melanoma; 10 µM unless noted 53.9%
